Measurements taken from PubChem BioAssay (NCI).
The panel holds about 83,000 compounds, 20% with a hit somewhere; the sample as a whole holds those more often.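 Treatment: one concentration, 48 hours, 96-well format. Scoring: percent growth, with anything below 10 considered active.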 A number with no mark means an inactive call. The source made the active and inactive calls.

How the values were obtained:
Assay in all cases: NCI-60 one-dose screen, 48 h (100 = growth as untreated, 0 = no growth, -100 = all killed)
Settings in all cases: 10 µM unless noted
NCI-H23 lung = tested on: NCI-H23 lung
NCI-H226 lung = tested on: NCI-H226 lung
NCI-H322M lung = tested on: NCI-H322M lung
HOP-62 NSCLC = tested on: HOP-62 NSCLC
NCI-H460 lung = tested on: NCI-H460 lung
HOP-92 NSCLC = tested on: HOP-92 NSCLC
NCI-H522 lung = tested on: NCI-H522 lung
A549/ATCC NSCLC = tested on: A549/ATCC NSCLC
786-0 renal = tested on: 786-0 renal
COLO 205 colon = tested on: COLO 205 colon

Row | Structure (SMILES) | growth (NCI-H23 lung) | growth (NCI-H226 lung) | growth (NCI-H322M lung) | growth (HOP-62 NSCLC) | growth (NCI-H460 lung) | growth (HOP-92 NSCLC) | growth (NCI-H522 lung) | growth (A549/ATCC NSCLC) | growth (786-0 renal) | growth (COLO 205 colon)
1 | COc1ccc(-c2nc([C@@H](C)Sc3nc(N)cc(N)n3)c(C)s2)cc1OCCN1CCOCC1 | 103% | 95.7% | 109% | 94.5% | 110% | 95.3% | 87% | 96.2% | 104% | 116%
2 | O=C(Nc1cccc(C(=O)N2CCc3ccc(Cl)cc32)c1)c1ccco1 | 62.4% | 60.2% | 65.2% | 42.4% | 15.8% | 74.1% | 17.8% | 38.3% | 40.5% | 27.5%
3 | O=C(NNc1nc2c(F)cccc2n2cccc12)c1cnccn1 | 24.8% | 31.7% | 25.5% | 30.2% | 11.6% | 67.4% | 2.24% (active) | 15.7% | 27.4% | -4% (active)
4 | O=c1[nH]nc(-c2ccccc2)c2sc3ncc(-c4ccc(Br)cc4)n3c12 | 61.6% | 43.8% | 72.3% | 48.8% | 33.8% | 65.3% | -1.56% (active) | 82.9% | 53% | 37.2%
5 | O=C(/C=C(O)/C=C/c1ccc(SC(F)(F)F)cc1)/C=C/c1ccc(SC(F)(F)F)cc1 | 83.2% | 100% | 102% | 101% | 91.1% | 93% | 93.7% | 95.4% | 87.2% | 114%
6 | CCCN1[C@@H]2CC[C@H]1/C(=C\c1ccc(OC)c(OC)c1)C(=O)/C2=C/c1ccc(OC)c(OC)c1 | 23.8% | 67.3% | 46.7% | 68.2% | 39.6% | 39.8% | 47.8% | 49.3% | 63.8% | 51.4%
7 | N/C(=N\C(N)=N\c1nc2ccccc2s1)c1ccnc(Br)c1 | 44.5% | 60.1% | 97.4% | 29.8% | 16.4% | 47% | 9.9% (active) | 61.3% | 32.2% | 21.4%
8 | CCOC(=O)[C@@H](C)C[C@H](Cc1ccccc1)NC(=O)c1csc([C@@H](C[C@H](C(C)C)N(C)C(=O)[C@@H](NC(=O)[C@H]2C[C@H](O[Si](C)(C)C(C)(C)C)CCN2C)C(C)C)OC(C)=O)n1 | 17.6% [9.25 µM] | -39.2% [9.25 µM] (active) | 25% [9.25 µM] | 0.247% [9.25 µM] (active) | -23.9% [9.25 µM] (active) | -9.53% [9.25 µM] (active) | -46.7% [9.25 µM] (active) | 7.91% [9.25 µM] (active) | -5.36% [9.25 µM] (active) | -72.6% [9.25 µM] (active)
9 | COC(=O)/C=C1\S/C(=N\NC(=O)c2cc3ccc2/C=C\c2ccc(cc2)/C=C\3)N(c2ccccc2)C1=O | 40.4% | 73.8% | 68.5% | 3% (active) | 60.7% | 75.3% | 41.5% | 69.1% | -0.285% (active) | 47.7%
10 | N#Cc1c(NC(=O)NCc2ccccc2)sc2c1CCCCC2 | 37.5% | 22.5% | 44.9% | 34.2% | 0.445% (active) | 44.8% | 12.1% | 25.5% | 26.3% | 2.15% (active)
11 | Cc1ncc(C(=O)Nc2ccc(CN3CCN(C)CC3)c(C(F)(F)F)c2)cc1C#Cc1cnc(N)cc1C#N | 30.6% | -71% (active) | 28% | 42.3% | -77.6% (active) | 17.3% | -46.2% (active) | -89.5% (active) | -65.5% (active) | 21.5%
12 | Cc1ccc(NC(C(=O)c2ccccc2)c2ccccc2)cc1 (stereo not given) | 59.5% | 75.3% | 97.3% | 80.2% | 46.9% | 39.8% | 34.4% | 58% | 75.5% | 41.9%
13 | CC(=O)Oc1ccc(/C=N/NC(N)=S)nc1 | 37.8% | 32.1% | 92.8% | 74.5% | 96.4% | 63.9% | 74.5% | 98.2% | 53.3% | 92.7%
14 | Cc1nc2sccn2c1-c1cn2ccsc2n1 | 60.2% | 84.3% | 82.7% | 90.7% | 65.9% | 69.6% | 89.2% | 98.9% | 95.8% | 87.2%
15 | CCOC(=O)Nc1ccc(-c2ccc3c(c2)NC(=O)/C3=C\c2ccc[nH]2)cc1 | 47.3% | 68% | 63.1% | 91.9% | 37.1% | 102% | 97.8% | 103% | 108% | 125%
16 | COc1ccc(-c2cnc3c(-c4cccc5cnccc45)cnn3c2)cc1 | 74.5% | 29.3% | 68.3% | 55.1% | 23.4% | 63% | 48.3% | 39.8% | 29.4% | 67.8%
17 | CCCOC(=O)N[C@H]1CCc2c(Cl)c(OC)c(OC)c(OC)c2-c2ccc(SC)c(=O)cc21 | 26.8% | 6.58% (active) | 31.8% | 40.5% | 1.99% (active) | -2.58% (active) | 12.3% | 22.8% | 4.31% (active) | 0.25% (active)
18 | CCC(=O)Oc1ccc(/C(=C(\C)c2ccccc2)c2ccc(OCCN3CCCCC3)cc2)cc1 | 75.1% | 82.9% | 82% | 76% | 72% | 86.5% | 74.4% | 71.1% | 67.3% | 32.7%
19 | Cc1nc2sccn2c1-c1nc2sccn2c1/C=C1/C(=O)Nc2ccccc21 | 53.4% | 63.1% | 67.1% | 53.7% | 20.5% | 4.55% (active) | -6.81% (active) | 39.5% | 51.1% | 20.1%
20 | NC(=O)CSSCC(N)=O | 99.2% | 108% | 96.9% | 103% | 111% | 83.8% | 92.1% | 93.1% | 95.3% | 108%
21 | COc1ccc(-c2cnc3c(-c4cccc5ncccc45)cnn3c2)cc1 | 50% | 0.736% (active) | 42.7% | 4.66% (active) | 33.9% | 24.9% | 32.8% | 27.2% | 18.3% | 88.5%
22 | COc1ccc2[nH]c(O)c(/C=c3/cc4c(c(-c5ccc(F)cc5)n3)=Nc3ccccc3-4)c2c1 | 67.9% | 76.3% | 94% | 95.5% | 41.5% | 66.7% | 68.5% | 75.8% | 97.6% | 96.6%
23 | Cc1cc2cc3ccc(N(C)C)cc3nc2cc1N | -25.6% (active) | -28.4% (active) | -5.9% (active) | -39.1% (active) | -70.9% (active) | -4.62% (active) | -49.9% (active) | -18.7% (active) | 8.26% (active) | -67.7% (active)
24 | Cc1ccc(S(=O)(=O)NNC(=O)/C(=C\c2ccc(Cl)cc2)c2nc3ccccc3s2)cc1 | 96.4% | 81.2% | 92.7% | 109% | 86% | 87.3% | 91.7% | 91.9% | 99.5% | 117%
25 | CC1(C)c2[nH]c3ccccc3c2C[C@]2(C)[C@H]3C(=O)C=C4[C@@H]5C[C@@](C)(C(N)=O)CC[C@]5(C)CC[C@@]4(C)[C@]3(C)CC[C@@H]12 | 72.5% | 73.2% | 66.4% | 85.3% | 69.4% | 55.4% | 68.7% | 65.8% | 75% | 46.7%
26 | CN(CCN(C)c1ccc(C(=N)N)cc1)c1ccc(C(=N)N)cc1 | 86.3% | 84% | 93.1% | 102% | 92% | 35% | 92.4% | 103% | 107% | 134%
